# Test results as given in the supplement of paper PMC7057948, “A genome-wide approach for identification and characterisation of metabolite-inducible systems” (Nature Communications, 2020).
# Tests used:
# Conditions in all cases: inducer concentration 5 mM; 6 h; Cupriavidus necator H16; minimal medium + 0.4% gluconate
# [1] = tested on: AcoR/P_H16_RS19445 acetoin biosensor (pEH052); assay: relative induction of RFP reporter vs primary effector; higher = stronger activation
# Procedure: (§1)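 Orthogonality screen of 21 primary inducers against 21 transcription factor/inducible promoter–mRFP biosensors in C. necator H16 in minimal medium, robotic 96-well format, 5 mM inducer, 30 °C. OD-normalised RFP fluorescence was read 6 h later and expressed as relative induction (%) = 100 × (FL compound − FL uninduced)/(FL primary inducer − FL uninduced); mean of n=4. Cognate pairs (100% by definition) omitted.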
# [2] = tested on: AraC/P_araBAD L-arabinose biosensor (pEH176); assay: as above
# Procedure: as §1
# [3] = tested on: BadR/P_H16_RS27200 cyclohexanecarboxylate biosensor (pEH159); assay: as above
# Procedure: as §1
# [4] = tested on: BenM/P_H16_RS09790 benzoate biosensor (pEH148); assay: as above
# Procedure: as §1
# [5] = tested on: FdsR/P_H16_RS03165 formate biosensor (pEH134); assay: as above
# Procedure: as §1
# [6] = tested on: GabR/P_H16_RS23655 GABA biosensor (pEH256); assay: as above
# Procedure: as §1
# [7] = tested on: HpdA/P_H16_RS24175 L-tyrosine biosensor (pEH158); assay: as above
# Procedure: as §1
# [8] = tested on: NahR/P_H16_RS08125 salicylate biosensor (pEH042); assay: as above
# Procedure: as §1
# [9] = tested on: OapR/P_H16_RS01330 beta-alanine biosensor (pEH147); assay: as above
# Procedure: as §1
# [10] = tested on: PcaQ/P_H16_RS30145 3,4-dihydroxybenzoate biosensor (pEH161); assay: as above
# Procedure: as §1
# [11] = tested on: PhgR/P_H16_RS05530 phenylglyoxylate biosensor (pEH155); assay: as above
# Procedure: as §1
# [12] = tested on: SauR/P_H16_RS13695 sulfonatoacetate biosensor (pEH157); assay: as above
# Procedure: as §1
# [13] = tested on: XdhR/P_H16_RS05055 xanthine biosensor (pEH154); assay: as above
# Procedure: as §1
# [14] = tested on: heterologous L-rhamnose-inducible system; assay: as above
# Procedure: as §1
# [15] = tested on: heterologous acrylate-inducible system; assay: as above
# Procedure: as §1
# [16] = tested on: heterologous cumate-inducible system; assay: as above
# Procedure: as §1
# [17] = tested on: heterologous itaconate-inducible system; assay: as above
# Procedure: as §1
# [18] = tested on: AcoR/P_H16_RS19445 acetoin biosensor (pEH052); assay: relative induction of RFP reporter vs primary effector (background-corrected); higher = stronger activation of the biosensor
# Procedure: (§2)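 C. necator H16 strains, each carrying one of 21 transcription factor/inducible promoter–mRFP biosensor plasmids, were grown in minimal medium in 96-well plates (robotic platform). Each was exposed to 46 structurally or metabolically related compounds at 5 mM at 30 °C. OD-normalised RFP fluorescence was read 6 h later and expressed as relative induction (%) = 100 × (FL compound − FL uninduced)/(FL primary inducer − FL uninduced); mean of n=4.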
# [19] = tested on: AraC/P_araBAD L-arabinose biosensor (pEH176); assay: as above
# Procedure: as §2
# [20] = tested on: BenM/P_H16_RS09790 benzoate biosensor (pEH148); assay: as above
# Procedure: as §2
# [21] = tested on: FdsR/P_H16_RS03165 formate biosensor (pEH134); assay: as above
# Procedure: as §2
# [22] = tested on: GabR/P_H16_RS23655 GABA biosensor (pEH256); assay: as above
# Procedure: as §2
# [23] = tested on: HpdR/P_H16_RS18295 3-hydroxypropanoate biosensor (pEH010); assay: as above
# Procedure: as §2
# [24] = tested on: KynR/P_H16_RS14030 L-kynurenine biosensor (pEH136); assay: as above
# Procedure: as §2
# [25] = tested on: NahR/P_H16_RS08125 salicylate biosensor (pEH042); assay: as above
# Procedure: as §2
# [26] = tested on: OapR/P_H16_RS01330 beta-alanine biosensor (pEH147); assay: as above
# Procedure: as §2
# [27] = tested on: PcaQ/P_H16_RS30145 3,4-dihydroxybenzoate biosensor (pEH161); assay: as above
# Procedure: as §2
# [28] = tested on: PhgR/P_H16_RS05530 phenylglyoxylate biosensor (pEH155); assay: as above
# Procedure: as §2
# [29] = tested on: PhhR/P_H16_RS18365 L-phenylalanine biosensor (pEH137); assay: as above
# Procedure: as §2
# [30] = tested on: SauR/P_H16_RS13695 sulfonatoacetate biosensor (pEH157); assay: as above
# Procedure: as §2
# [31] = tested on: TtdR/P_H16_RS10665 tartrate biosensor (pEH083); assay: as above
# Procedure: as §2
# [32] = tested on: XdhR/P_H16_RS05055 xanthine biosensor (pEH154); assay: as above
# Procedure: as §2
# [33] = tested on: heterologous inducible system pEH002 (rhamnose/acrylate/cumate/itaconate set); assay: as above
# Procedure: as §2
# [34] = tested on: heterologous inducible system pEH020 (rhamnose/acrylate/cumate/itaconate set); assay: as above
# Procedure: as §2
# [35] = tested on: heterologous inducible system pEH040 (rhamnose/acrylate/cumate/itaconate set); assay: as above
# Procedure: as §2
# [36] = tested on: heterologous inducible system pEH086 (rhamnose/acrylate/cumate/itaconate set); assay: as above
# Procedure: as §2
# [37] = tested on: TtdR/P_H16_RS10665 tartrate biosensor (pEH083); assay: relative induction of RFP reporter vs primary effector; higher = stronger activation
# Procedure: as §1
# 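Throughout, for relative induction of RFP reporter vs primary effector (background-corrected): RFP excited at 585 nm with emission read at 620 nm, culture medium blanks subtracted from fluorescence and absorbance prior to normalisation.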
smiles,measurement,setting,value
O=C(O)C(O)C(O)C(=O)O (stereo not drawn) [tartrate],relative induction of RFP reporter,[1],0.491%
same,relative induction of RFP reporter,[2],-0.00769%
same,relative induction of RFP reporter,[3],-0.687%
same,relative induction of RFP reporter,[4],0.00705%
same,relative induction of RFP reporter,[5],-1.89%
same,relative induction of RFP reporter,[6],0.312%
same,relative induction of RFP reporter,[7],-0.0207%
same,relative induction of RFP reporter,[8],0.0221%
same,relative induction of RFP reporter,[9],-0.132%
same,relative induction of RFP reporter,[10],0.0285%
same,relative induction of RFP reporter,[11],-0.242%
same,relative induction of RFP reporter,[12],0.033%
same,relative induction of RFP reporter,[13],-0.458%
same,relative induction of RFP reporter,[14],0.0177%
same,relative induction of RFP reporter,[15],-0.36%
same,relative induction of RFP reporter,[16],-0.8%
same,relative induction of RFP reporter,[17],0.359%
O=C(O)c1ccccc1,relative induction of RFP reporter,[10],0.00574%
O=C(O)C1CCCC1 [cyclopentane-1-carboxylate],relative induction of RFP reporter,[18],9.44%
same,relative induction of RFP reporter,[19],0.014%
same,relative induction of RFP reporter,[20],0.298%
same,relative induction of RFP reporter,[21],-2.26%
same,relative induction of RFP reporter,[22],-1.83%
same,relative induction of RFP reporter,[23],-0.057%
same,relative induction of RFP reporter,[24],0.335%
same,relative induction of RFP reporter,[25],-0.00226%
same,relative induction of RFP reporter,[26],3.18%
same,relative induction of RFP reporter,[27],-0.184%
same,relative induction of RFP reporter,[28],-0.24%
same,relative induction of RFP reporter,[29],-0.439%
same,relative induction of RFP reporter,[30],0.584%
same,relative induction of RFP reporter,[31],1.99%
same,relative induction of RFP reporter,[32],0.428%
same,relative induction of RFP reporter,[33],-0.0145%
same,relative induction of RFP reporter,[34],0.409%
same,relative induction of RFP reporter,[35],7.83%
same,relative induction of RFP reporter,[36],0.259%
CCC(=O)O [propanoate],relative induction of RFP reporter,[18],-1.68%
same,relative induction of RFP reporter,[19],-0.00959%
same,relative induction of RFP reporter,[20],-0.0373%
same,relative induction of RFP reporter,[21],-1.16%
same,relative induction of RFP reporter,[22],-3.91%
same,relative induction of RFP reporter,[24],-0.867%
same,relative induction of RFP reporter,[25],-0.000302%
same,relative induction of RFP reporter,[26],-1.95%
same,relative induction of RFP reporter,[27],-0.275%
same,relative induction of RFP reporter,[28],-0.224%
same,relative induction of RFP reporter,[29],-0.418%
same,relative induction of RFP reporter,[30],0.0421%
same,relative induction of RFP reporter,[31],-0.423%
same,relative induction of RFP reporter,[32],-0.832%
same,relative induction of RFP reporter,[33],-0.00545%
same,relative induction of RFP reporter,[34],-0.954%
same,relative induction of RFP reporter,[35],0.605%
same,relative induction of RFP reporter,[36],-0.0388%
N[C@@H](Cc1ccccc1)C(=O)O [L-phenylalanine],relative induction of RFP reporter,[1],-1.77%
same,relative induction of RFP reporter,[2],-0.0146%
same,relative induction of RFP reporter,[3],-0.263%
same,relative induction of RFP reporter,[4],-0.0737%
same,relative induction of RFP reporter,[5],-4.81%
same,relative induction of RFP reporter,[6],-2.3%
same,relative induction of RFP reporter,[7],57.7%
same,relative induction of RFP reporter,[8],0.00484%
same,relative induction of RFP reporter,[9],-1.24%
same,relative induction of RFP reporter,[10],-0.267%
same,relative induction of RFP reporter,[11],-0.485%
same,relative induction of RFP reporter,[12],-0.0265%
same,relative induction of RFP reporter,[37],0.153%
same,relative induction of RFP reporter,[13],-1.38%
same,relative induction of RFP reporter,[14],0.00514%
same,relative induction of RFP reporter,[15],-1.94%
same,relative induction of RFP reporter,[16],-2.37%
same,relative induction of RFP reporter,[17],-0.26%
